This is a sample that favours compounds with a hit; in the whole collection about 1.6% have one here.
p53ts 32C kill: qHTS Screen for Compounds that Selectively Target Cancer Cells with p53 Mutations: Cytotoxicity of p53ts Cells at the Permissive Temperature; AID 924, 2007; Potency, µM (doses to about 46.1 µM), inactives show at the highest dose activity change, negative = cytotoxicity, actives largely listed as cytotoxic; hit rate 0.93% among 130,000; H1299-p53A138V at 32C, ATP luminescence viability, 24 h;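 also: 0% = DMSO and -100% = full killing by reference compound; nearly all actives have a fitted effect of over 55% in size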
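Cells: H1299 p53ts (A138V), 600/well, pre-incubated 16–30 h at 37C. Cpd up to 46 uM, 24 h, 32C. Readout: ATPlite luminescence, 20 min RT. Normalization: DMSO vs tamoxifen 100 uM. AC50 by Hill equation.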
Peg3 imprint: qHTS Assay for Compounds that Induce Erasure of Genomic Imprints; mouse ES Peg3-LacZ reporter, beta-gal luminescence, 40 h; Potency, µM (series often up to 60.7 µM), for inactives: top-dose activity change, positive = activation, actives largely listed as activators; hit rate 0.02% among 110,000
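Gelatin-coated wells received 300 freshly trypsinized female ES cells with a Peg3LacZ-Neo reporter on the maternal allele, then incubated 40 hours at 37C. BetaGlo was added for 5 minutes at room temperature before a single luminescence read.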
p53ts 39C tox: qHTS Screen for Compounds that Selectively Target Cancer Cells with p53 Mutations: Cytotoxicity of p53ts Cells at the Nonpermissive Temperature; Potency, µM (titrated, usually from 46.1 µM), without a hit: at the highest dose activity change, negative = cell killing, most hits filed as cytotoxic; H1299-p53A138V viability at 39C, ATP luminescence, 24 h; hit rate 1.5% among 130,000; also: % is scaled to controls: 0 for no effect and ±100 for the full control effect; nearly all actives have a fitted effect of over 55% in size
Active calls of the source: *; [ ] = dose if it differs, or a comment. Calls follow the shape of the dose curve; as a rule, active = well fitted curve in the direction sought with a large enough effect; inconclusive = small, poorly fitted or top-dose-only effect, or another doubt; inactive = no such curve, though single readings can be large; an effect the other way counts as inactive or inconclusive. Potency is read from the fitted curve at half-maximal effect.

Results for O=C1c2ccccc2C(=O)C1c1ccnc2ccccc12 ?
p53ts 32C kill: inconclusive; p53ts 39C tox: 5.6µM*

What do the screens show for `COc1ccc(OC)c(S(=O)(=O)N2CCN(Cc3nc4ccc(C)cc4o3)CC2)c1`?
p53ts 32C kill: -10%; Peg3 imprint: -9%[10.9 µM]; p53ts 39C tox: -1%

What do the screens show for `O=c1/c(=C\c2ccc3c(c2)OCO3)sc2n1CCCN=2`?
p53ts 32C kill: 13µM*; Peg3 imprint: -81%; p53ts 39C tox: 13µM*

How did CCc1ccccc1NC(=O)c1cc(S(=O)(=O)N2CCc3ccccc32)ccc1F do in these assays?
p53ts 32C kill: 11%; Peg3 imprint: -21%[10.9 µM]; p53ts 39C tox: -28%

How did COc1ccc(-c2cc(-c3ccccc3O)[nH]n2)cc1OC do in these assays?
p53ts 32C kill: -29%; Peg3 imprint: -47%; p53ts 39C tox: -19%

How did CCOc1ccc(OCc2cccc(C(=O)N3CCCC3)c2)cc1 do in these assays?
p53ts 32C kill: inconclusive; Peg3 imprint: -26%; p53ts 39C tox: inconclusive

Results for CCCCCCC1CCC(C(=O)NC(C(=O)O)C(C)C)CC1 (centres undefined) ?
p53ts 32C kill: -8%; Peg3 imprint: -8%[10.9 µM]; p53ts 39C tox: 22%

What do the screens show for `c1ccc(-c2noc(-c3cccnc3)n2)nc1`?
p53ts 32C kill: 13µM*; Peg3 imprint: -92%; p53ts 39C tox: 13µM*

What do the screens show for `COc1ccc(Cn2c(SCC(N)=O)nc3c(sc4ccccc43)c2=O)cc1`?
p53ts 32C kill: -9%; Peg3 imprint: 11%[10.9 µM]; p53ts 39C tox: 13µM*

How did O=C(Nc1sc2c(c1C(=O)O)CCCCC2)c1ccco1 do in these assays?
p53ts 32C kill: 13µM*; Peg3 imprint: -94%; p53ts 39C tox: 13µM*

What do the screens show for `CCS(=O)(=O)c1ncc(Cl)c(C(=O)Nc2ccccc2)n1`?
p53ts 32C kill: inconclusive; Peg3 imprint: -38%[10.9 µM]; p53ts 39C tox: 4µM*

How did N#Cc1cc(C(=O)c2ccccc2OCC(=O)Nc2ccccc2)cn(C2CCCCC2)c1=O do in these assays?
p53ts 32C kill: -2%; p53ts 39C tox: 2%

Results for COc1ccc2oc(=O)c(-c3nc4ccc(C)cc4[nH]3)cc2c1 ?
p53ts 32C kill: -15%; Peg3 imprint: -17%[10.9 µM]; p53ts 39C tox: inconclusive

Results for O=C(NCC(c1cccnc1)N1CCc2ccccc21)C(=O)Nc1ccccc1F (centres undefined) ?
p53ts 32C kill: -7%; Peg3 imprint: -17%[10.9 µM]; p53ts 39C tox: -11%

Results for CCOC(=O)/C(C#N)=C/c1ccc(-c2ccc(Br)cc2)o1 ?
p53ts 32C kill: -10%; Peg3 imprint: -10%[10.9 µM]; p53ts 39C tox: 39%

How did CC(CCc1ccccc1)NCC(O)c1ccc(O)c(C(N)=O)c1 (centres undefined) do in these assays?
p53ts 32C kill: 1%; Peg3 imprint: -13%; p53ts 39C tox: 3%

What do the screens show for `COc1ccccc1Cc1nc2ccccc2nc1SCC(=O)Nc1cccc(Cl)c1C`?
p53ts 32C kill: 0%; Peg3 imprint: 10%[10.9 µM]; p53ts 39C tox: 4%

How did O=C1C2=C(Nc3cc([N+](=O)[O-])ccc3N2)O[C@@H]1c1c[nH]c2ccc(COc3ccccc3)cc12 do in these assays?
p53ts 32C kill: 8%[9.22 µM]; Peg3 imprint: inconclusive; p53ts 39C tox: 12%[9.22 µM]

What do the screens show for `CC(N)=NCCCC[C@@H](N)C(=O)O`?
Peg3 imprint: -5%

What do the screens show for `COc1ccc(-c2cnc(C)o2)cc1S(=O)(=O)Nc1ccc(OC(F)(F)F)cc1`?
p53ts 32C kill: -6%; Peg3 imprint: -9%[10.9 µM]; p53ts 39C tox: inconclusive

What do the screens show for `COc1cc2c(cc1OC)C(C(C(=O)N(CCc1ccc(OC)c(OC)c1OC)CCc1ccc(OC)c(OC)c1OC)c1ccccc1)=NCC2` (centres undefined)?
Peg3 imprint: -15%

What do the screens show for `Cc1cccc(-n2ncc3c(N4CCN(CCO)CC4)ncnc32)c1`?
p53ts 32C kill: -5%; Peg3 imprint: -11%[10.9 µM]; p53ts 39C tox: -18%

What do the screens show for `CCNc1ncc2nc(-c3ccccc3)c(=O)n(C)c2n1`?
p53ts 32C kill: inconclusive; Peg3 imprint: -12%; p53ts 39C tox: -26%

How did O=C(NC1=NCCS1)c1cccs1 do in these assays?
p53ts 32C kill: -11%; Peg3 imprint: -3%; p53ts 39C tox: 7%

What do the screens show for `COc1ccc(-n2nc3cc(C)c(N)c(Br)c3n2)cc1`?
p53ts 32C kill: 13µM*; Peg3 imprint: -28%; p53ts 39C tox: 13µM*

What do the screens show for `COc1cc(OC)cc(-c2nnc(Nc3nc4c(F)cccc4s3)o2)c1`?
p53ts 32C kill: 5%; Peg3 imprint: 7%; p53ts 39C tox: -23%

Results for Cc1cc(NC(=O)c2ccc3c(c2)OCCO3)no1 ?
p53ts 32C kill: 1.6µM*; Peg3 imprint: -88%; p53ts 39C tox: 2µM*

Results for CCOc1ccc(OCc2cccc(C(=O)O)c2)cc1 ?
p53ts 32C kill: 2.5µM*; Peg3 imprint: -95%; p53ts 39C tox: 2µM*

What do the screens show for `CN(C)c1ccc(/C=N/n2ncc3ccccc32)cc1`?
p53ts 32C kill: 13µM*; Peg3 imprint: -69%; p53ts 39C tox: 16µM*

Results for Cc1ccc(CS(=O)(=O)c2ncc(Cl)c(C(=O)Nc3nc4ccc(F)cc4s3)n2)cc1 ?
p53ts 32C kill: 13µM*; Peg3 imprint: -25%[10.9 µM]; p53ts 39C tox: 16µM*

How did COCc1nnc(NC(=O)c2ccc(S(=O)(=O)N(C)C3CCCCC3)cc2)o1 do in these assays?
p53ts 32C kill: -27%; Peg3 imprint: -25%; p53ts 39C tox: inconclusive

What do the screens show for `O=C(N/N=C1/C[C@@H](O)[C@@H](O)[C@@H]2[C@H]3C(=O)N(c4ccc(F)cc4F)C(=O)[C@@H]3CC[C@@H]12)OCc1ccccc1`?
p53ts 32C kill: -2%[9.22 µM]; p53ts 39C tox: 12%[9.22 µM]

Results for CCCCN(CCCNC(=O)c1cc(Nc2cccc(SC)c2)nc2ccccc12)Cc1ccccc1 ?
p53ts 32C kill: -16%; Peg3 imprint: -31%[10.9 µM]; p53ts 39C tox: 4.5µM*

What do the screens show for `CCSc1ncc(Cl)c(C(=O)Nc2ccccc2)n1`?
p53ts 39C tox: -10%

Results for CC(=O)c1ccc(NC(=O)c2cc(-c3ccc4c(c3)OCO4)on2)cc1 ?
p53ts 32C kill: 8%; Peg3 imprint: 7%[10.9 µM]; p53ts 39C tox: 20%

How did CCn1cc(SCC(=O)NCc2ccc3c(c2)OCO3)c2ccccc21 do in these assays?
p53ts 32C kill: 5µM*; Peg3 imprint: -90%; p53ts 39C tox: 5µM*

What do the screens show for `COc1ccc(F)cc1S(=O)(=O)Nc1cccc(-c2ccc(N3CCC(C)CC3)nn2)c1`?
p53ts 32C kill: inconclusive; Peg3 imprint: -8%[10.9 µM]; p53ts 39C tox: 7.9µM*

How did Cc1ccc(CSc2nc3ccc(NC(=O)C(C)C)cc3s2)cc1 do in these assays?
p53ts 32C kill: -12%; Peg3 imprint: 12%[10.9 µM]; p53ts 39C tox: -6%

How did CC1CCN(c2ncnc3c2nnn3C)CC1 do in these assays?
p53ts 32C kill: 8%; Peg3 imprint: -6%[10.9 µM]; p53ts 39C tox: -8%
